In all, about 11,000 compounds went through this assay and about 310 (2.8%) were called active. No stated cut-off is given here; in the data, active means activity change below about -85%; inactive means the rest. The entries come from a sample that favours actives as a whole.
What follows are molecules tested on intestinal alkaline phosphatase [Mus musculus] (assay: activators of mouse IAP, confirmation, biochemical, luminescence, single concentration (AID 434970)). Settings: purified mouse IAP, CDP-Star luminescence, 30 min, at 10 µM; activation factor: measured here: IAP activation factor, stronger effect = higher value; activity change, negative = activation: stronger effect = lower value.

| SMILES | activation factor | activity change, negative = activation |
| --- | --- | --- |
| O=C(Nc1cccc(Cl)c1)Nc1cccc(Cl)c1 | 3.21 | -221% (active) |
| C[C@H](CO)N1C[C@H](C)[C@@H](CN(C)C(=O)Nc2ccccc2)Oc2ccc(NC(=O)Nc3ccccc3)cc2C1=O | 2.23 | -123% (active) |
| C[C@H](CO)N1C[C@H](C)[C@H](CN(C)Cc2ccccc2)Oc2ccc(NC(=O)Nc3ccc(F)cc3)cc2C1=O | 1.54 | -53.5% (inactive) |
| COc1cc(NC(=O)NCC2CCN(Cc3ccccc3C)CC2)cc(OC)c1OC | 2.9 | -190% (active) |
| CCCN1Cc2cc(OC)ccc2-c2ccccc2S1(=O)=O | 1.13 | -13.1% (inactive) |
| Cc1ccc(NC(=S)NC(NC(=O)c2ccccc2C)C(Cl)(Cl)Cl)c(C)c1 (stereo not drawn) | 3.11 | -211% (active) |
| CCCc1c(NC(=O)Nc2ccc(F)cc2)cnn1-c1ccccc1 | 1.57 | -57.2% (inactive) |
| Cc1ccc(-c2nn3c(C)nnc3s2)cc1NC(=O)c1ccc(-c2cccc(Cl)c2)o1 | 0.849 | 15.2% (inactive) |
| COc1cc2c(cc1NC(=O)Nc1ccc(C)cc1)oc1ccccc12 | 1.18 | -18.4% (inactive) |
| Cn1ncc(Cl)c1C(=O)Nc1cccc(Cl)c1 | 1.01 | -1.1% (inactive) |
| c1coc(C2Nc3ccccc3C3OCCC23)c1 (stereo not drawn) | 1.1 | -10.4% (inactive) |
| COc1ccc(C(=O)O)cc1S(=O)(=O)Nc1cccc(C)c1 | 0.988 | 1.25% (inactive) |
| C#CCOCCOCCOCCNc1nc(N2CCN(C(=O)CCCCCCCCCCNC(=O)[C@H]([C@@H](C)CC)n3cc(CCCCN=C(N)N)nn3)CC2)nc(N2CCN(C(=O)CCCCCCCCCCNC(=O)[C@H](CO)n3cc(CCCCCN)nn3)CC2)n1 | 6.62 | -562% (active) |
| Cc1ccc2c(Cl)c(C(=O)Nc3cc(C)on3)sc2c1 | 0.873 | 12.6% (inactive) |
| FC(F)Sc1ccc(NC(=S)NC(c2ccccc2)c2ccccc2)cc1 | 3.77 | -277% (active) |
| O=C(CCCOc1ccccc1)Nc1nnc(C2CCCO2)s1 (stereo not drawn) | 1.01 | -1.15% (inactive) |
| C1=C[C@H]2CC[C@@H]1N(c1ccccc1)O2 | 0.976 | 2.4% (inactive) |
| O=C(COc1c(F)c(F)cc(F)c1F)NC(=O)NC1CCCC1 | 1.08 | -7.8% (inactive) |
| COc1cc(OC)c2c(-c3ccccc3)cc(=O)oc2c1C(CCN1CCOCC1)c1ccc(N(C)C)cc1 (stereo not drawn) | 0.992 | 0.8% (inactive) |
| CCn1nc(C)c(CN2CCC(C(=O)Nc3cccc(-c4cccc(Cl)c4)c3)CC2)c1C | 4.74 | -374% (active) |
| Fc1ccc(CNc2nc(-c3ccco3)cc(C(F)(F)F)n2)cc1 | 0.991 | 0.9% (inactive) |
| COc1cccc(NC(=O)Nc2cc(Cl)ccc2C)c1 | 1.41 | -40.7% (inactive) |
| Cc1ccc(C)c(S(=O)(=O)N2CCN(CC(=O)NC(=O)NCc3ccccc3)CC2)c1 | 0.972 | 2.8% (inactive) |
| COc1cccc(-c2sc3cc(OC)c(OC)cc3c2-c2ccc(OCCN3CCCCC3)cc2)c1 | 1.01 | -0.55% (inactive) |
| Cn1cc(C(=O)c2ccccc2)cc1-c1nc2ccccc2n1C | 1.13 | -13.2% (inactive) |
| Cc1ccc(N=C2NC(=O)CS2)cc1 | 0.925 | 7.5% (inactive) |
| Cc1ccc(NC(=O)C2CC(=O)Nc3nc4ccccc4n32)c(C)c1 (stereo not drawn) | 2.57 | -157% (active) |

| SMILES | activation factor | activity change, negative = activation |
| --- | --- | --- |
| COC(=O)Nc1ccc2c(c1)OCO2 | 0.903 | 9.6% (inactive) |
| Cc1ccc(NC(=O)Nc2ccc3c(c2)N(C)C(=O)CS3)cc1C | 1.92 | -91.7% (inactive) |
| CC(C)c1ccc(NC(=S)NC2CCCCCC2)cc1 | 1.39 | -38.9% (inactive) |
| O=C1CC(N2CCN(c3ccccc3F)CC2)C(=O)N1c1ccc2c(c1)OCCO2 (stereo not drawn) | 0.964 | 3.6% (inactive) |
| CCCCNC(=O)C(C1CCCCC1)N(CCN(C)C)C(=O)CCCN1C(=O)NC(c2ccc(-c3ccccc3)cc2)C(C(=O)OCc2ccccc2)=C1C (stereo not drawn) | 2.49 | -148% (active) |
| CSc1cccc(NC(=O)C2CCN(S(=O)(=O)c3ccc(F)cc3)CC2)c1 | 1.98 | -97.7% (active) |
| O=C(CSc1nnc(C2CC2)n1Cc1ccccc1)N1CCN(S(=O)(=O)c2ccccc2)CC1 | 1.04 | -4.25% (inactive) |
| O=C(Nc1ccccc1)Nc1cccc(C(F)(F)F)c1 | 1.82 | -82.1% (inactive) |
| COc1cc(C(=O)NC2CC3CCCC(C2)N3CC(=O)Nc2ccccc2)cc(OC)c1OC (stereo not drawn) | 1.07 | -6.8% (inactive) |
| Cc1ccc(NC2=NC(C(=O)Nc3ccc(C)c(C)c3)CC(=O)N2)cc1 (stereo not drawn) | 0.958 | 4.15% (inactive) |
| O=C(Nc1ccc(Cl)cc1)Nc1ccc(N2CCOCC2)cc1 | 1.17 | -16.9% (inactive) |
| CC(NC(=O)c1ccco1)c1ccc2c(c1)OCCO2 (stereo not drawn) | 0.968 | 3.25% (inactive) |
| COc1ccc(C(=O)NNC(=S)NC(=O)c2cc(-c3ccccc3)nc3ccccc23)cc1 | 0.848 | 15.2% (inactive) |
| CCCNC(=O)c1ccc(SC)cc1OC | 0.92 | 8% (inactive) |
| C#CCOCCOCCOCCNc1nc(N2CCN(C(=O)CCCCCCCCCCNC(=O)Cn3cc(CCCCCN)nn3)CC2)nc(N2CCN(C(=O)CCCCCCCCCCNC(=O)[C@H](CO)n3cc(CCCSC)nn3)CC2)n1 | 2.53 | -153% (active) |
| Cc1c(C(=O)NCC2COc3ccccc3O2)oc2ccc(S(=O)(=O)N3CCOCC3)cc12 (stereo not drawn) | 1.07 | -6.7% (inactive) |
| CC/C(=N\n1nnnc1Nc1ccccc1)c1ccccc1 | 1.02 | -2.45% (inactive) |
| COc1ccc(Cl)cc1NC(=S)NCCSc1ccc(C)cc1 | 1.43 | -42.5% (inactive) |
| CC[C@]12c3[nH]c4ccc(OC)cc4c3CCN1C(=O)C(CC(=O)NCc1cccc(C(F)(F)F)c1)C[C@@H]2C(=O)N1CCN(C(=O)c2ccco2)CC1 (stereo partly drawn) | 0.989 | 1.05% (inactive) |
| CC(C)(C)c1ccc(OCc2nc(-c3ccccn3)no2)c(Br)c1 | 0.924 | 7.55% (inactive) |
| COc1cccc(C(C)NC(=O)Nc2cccc(C(F)(F)F)c2)c1 (stereo not drawn) | 3.84 | -284% (active) |
| CSc1nccc(-c2nn(-c3ccc(C)cc3)ccc2=O)n1 | 1 | -0.05% (inactive) |
| Cc1ccc(/C(N)=N/OC(=O)Oc2ccccc2)cc1 | 0.99 | 1% (inactive) |
| COc1ccc(-n2c(COc3ccccc3)nnc2SCC(N)=O)cc1 | 0.967 | 3.3% (inactive) |
| CC(=O)Nc1cccc(NC(=O)Nc2ccc(C(C)=O)cc2)c1 | 1.13 | -13.4% (inactive) |
| O=C1CCCCCN1Cc1nnc(SCc2nc3ccccc3s2)n1-c1ccccn1 | 0.923 | 7.7% (inactive) |
| Cc1cccc(NC(=O)c2cn(-c3ccccc3)nc2-c2ccccc2)c1 | 1.64 | -64% (inactive) |

— PubChem BioAssay AID434970 (Sanford-Burnham Center for Chemical Genomics, 2010)
